# What was measured:
# Test in all cases: DAPPL (digital affinity profiling via proximity ligation, sequencing); 10 mM Tris-HCl pH 7.5, 50 mM NaCl, 1 mM DTT, 4% glycerol, room temperature, 30 min; GST-TFs on glutathione beads, 16-mer random dsDNA library, 0.1% formaldehyde crosslink after washing; high values mean tight binding
# [1] = biological target: T1, FLI1 (Homo sapiens, UniProt Q01543 1-452); conditions: protein: recombinant; tags: N-terminal GST; dsDNA, one strand shown
# T1 sequence: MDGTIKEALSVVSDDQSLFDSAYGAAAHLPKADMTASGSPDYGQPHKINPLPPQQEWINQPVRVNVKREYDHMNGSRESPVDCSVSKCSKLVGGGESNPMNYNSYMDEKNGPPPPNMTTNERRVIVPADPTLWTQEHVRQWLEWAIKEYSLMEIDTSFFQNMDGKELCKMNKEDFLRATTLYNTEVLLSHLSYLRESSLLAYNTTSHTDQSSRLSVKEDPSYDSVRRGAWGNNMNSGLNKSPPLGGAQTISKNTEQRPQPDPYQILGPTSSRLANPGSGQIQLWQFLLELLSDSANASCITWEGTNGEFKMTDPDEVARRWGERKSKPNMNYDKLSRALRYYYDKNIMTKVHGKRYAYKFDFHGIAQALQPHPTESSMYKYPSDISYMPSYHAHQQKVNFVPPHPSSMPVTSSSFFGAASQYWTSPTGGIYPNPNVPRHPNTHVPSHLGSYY
# Summary of the method: (§1)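 Each value of binding signal is a hexamer's read frequency for a factor divided by the same hexamer's frequency in the tag-only sample. Barcoded, bead-captured GST fusions of human transcription factors made in yeast were pooled with that sample and incubated with 200 nmole of a random double-stranded 16-mer DNA library in Tris/NaCl/DTT/glycerol buffer at room temperature for 30 min. Washing, 0.1% formaldehyde crosslinking, proximity ligation, PCR and Illumina NextSeq500 sequencing followed.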
# [2] = biological target: T2, ELK1 (Homo sapiens, UniProt P19419 1-428); conditions: protein: recombinant; tags: N-terminal GST; dsDNA, one strand shown
# T2 sequence: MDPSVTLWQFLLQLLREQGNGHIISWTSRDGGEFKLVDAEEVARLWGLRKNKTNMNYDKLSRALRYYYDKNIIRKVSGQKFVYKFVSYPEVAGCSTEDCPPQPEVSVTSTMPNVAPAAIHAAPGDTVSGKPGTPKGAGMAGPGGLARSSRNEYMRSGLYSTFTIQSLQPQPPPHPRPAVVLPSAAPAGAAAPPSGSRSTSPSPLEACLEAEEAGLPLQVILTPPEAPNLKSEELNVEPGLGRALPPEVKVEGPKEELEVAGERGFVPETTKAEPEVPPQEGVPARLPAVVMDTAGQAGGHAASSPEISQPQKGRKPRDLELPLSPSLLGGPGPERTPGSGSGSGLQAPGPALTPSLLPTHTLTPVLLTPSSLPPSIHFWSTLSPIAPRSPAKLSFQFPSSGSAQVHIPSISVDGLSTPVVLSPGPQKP
# Summary of the method: as §1
# [3] = biological target: T3, GABPA (Homo sapiens, UniProt Q06546 1-454); conditions: protein: recombinant; tags: N-terminal GST; dsDNA, one strand shown
# T3 sequence: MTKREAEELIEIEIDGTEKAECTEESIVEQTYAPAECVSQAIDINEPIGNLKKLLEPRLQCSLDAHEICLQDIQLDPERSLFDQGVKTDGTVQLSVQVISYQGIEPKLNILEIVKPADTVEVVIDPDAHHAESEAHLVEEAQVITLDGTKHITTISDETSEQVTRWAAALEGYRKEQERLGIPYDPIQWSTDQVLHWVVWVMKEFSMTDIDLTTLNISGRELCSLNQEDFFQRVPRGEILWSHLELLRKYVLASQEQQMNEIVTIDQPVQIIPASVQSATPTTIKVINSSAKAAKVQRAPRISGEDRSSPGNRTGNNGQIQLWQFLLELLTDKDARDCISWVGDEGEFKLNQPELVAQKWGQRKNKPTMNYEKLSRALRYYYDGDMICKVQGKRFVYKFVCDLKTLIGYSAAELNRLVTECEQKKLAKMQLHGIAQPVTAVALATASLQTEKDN
# Summary of the method: as §1
# [4] = biological target: T4, ERG (Homo sapiens, UniProt P11308 1-479); conditions: protein: recombinant; tags: N-terminal GST; dsDNA, one strand shown
# T4 sequence: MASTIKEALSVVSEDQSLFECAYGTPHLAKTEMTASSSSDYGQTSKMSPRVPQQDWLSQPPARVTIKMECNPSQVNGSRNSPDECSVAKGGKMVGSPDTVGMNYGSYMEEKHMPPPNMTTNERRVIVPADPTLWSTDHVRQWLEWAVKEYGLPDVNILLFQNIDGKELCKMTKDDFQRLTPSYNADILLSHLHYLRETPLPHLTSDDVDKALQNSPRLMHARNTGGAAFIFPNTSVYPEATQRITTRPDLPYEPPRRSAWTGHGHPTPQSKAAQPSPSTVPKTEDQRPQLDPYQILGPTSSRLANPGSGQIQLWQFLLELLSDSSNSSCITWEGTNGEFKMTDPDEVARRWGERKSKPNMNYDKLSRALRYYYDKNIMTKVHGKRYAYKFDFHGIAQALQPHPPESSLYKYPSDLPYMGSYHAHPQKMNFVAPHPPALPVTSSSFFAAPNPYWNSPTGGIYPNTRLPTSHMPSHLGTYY
# Summary of the method: as §1
# [5] = biological target: ELF1 (Homo sapiens, UniProt P32519 1-619); conditions: protein: recombinant; tags: N-terminal GST; dsDNA, one strand shown
# Summary of the method: as §1
# [6] = biological target: T5, EHF (Homo sapiens, UniProt Q9NZC4 1-300); conditions: protein: recombinant; tags: N-terminal GST; dsDNA, one strand shown
# T5 sequence: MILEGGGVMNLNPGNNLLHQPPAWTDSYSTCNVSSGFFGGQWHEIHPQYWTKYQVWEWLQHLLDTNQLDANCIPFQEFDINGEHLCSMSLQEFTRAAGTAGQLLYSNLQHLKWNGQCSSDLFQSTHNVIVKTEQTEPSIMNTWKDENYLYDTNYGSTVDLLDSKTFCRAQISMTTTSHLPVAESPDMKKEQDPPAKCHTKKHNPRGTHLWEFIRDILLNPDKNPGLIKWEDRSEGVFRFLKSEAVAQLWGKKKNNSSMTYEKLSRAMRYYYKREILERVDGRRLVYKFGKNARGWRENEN
# Summary of the method: as §1
# [7] = biological target: SPI1 (Homo sapiens, UniProt P17947 1-270); conditions: protein: recombinant; tags: N-terminal GST; dsDNA, one strand shown
# Summary of the method: as §1
# [8] = biological target: SPIB (Homo sapiens, UniProt Q01892 1-262); conditions: protein: recombinant; tags: N-terminal GST; dsDNA, one strand shown
# Summary of the method: as §1
# [9] = biological target: T6, ELK3 (Homo sapiens, UniProt P41970 1-407); conditions: protein: recombinant; tags: N-terminal GST; dsDNA, one strand shown
# T6 sequence: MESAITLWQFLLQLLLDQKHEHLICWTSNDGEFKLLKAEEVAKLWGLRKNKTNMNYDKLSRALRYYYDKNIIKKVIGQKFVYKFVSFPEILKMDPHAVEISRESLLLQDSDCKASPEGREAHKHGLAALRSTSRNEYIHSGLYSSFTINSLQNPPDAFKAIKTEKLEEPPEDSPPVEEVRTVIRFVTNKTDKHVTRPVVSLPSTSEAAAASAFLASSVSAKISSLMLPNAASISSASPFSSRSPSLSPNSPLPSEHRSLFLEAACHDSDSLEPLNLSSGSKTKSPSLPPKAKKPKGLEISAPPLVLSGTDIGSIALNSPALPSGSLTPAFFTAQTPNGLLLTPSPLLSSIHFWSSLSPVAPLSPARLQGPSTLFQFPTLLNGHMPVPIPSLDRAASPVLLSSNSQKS
# Summary of the method: as §1
# [10] = biological target: T7, FEV (Homo sapiens, UniProt Q99581 1-238); conditions: protein: recombinant; tags: N-terminal GST; dsDNA, one strand shown
# T7 sequence: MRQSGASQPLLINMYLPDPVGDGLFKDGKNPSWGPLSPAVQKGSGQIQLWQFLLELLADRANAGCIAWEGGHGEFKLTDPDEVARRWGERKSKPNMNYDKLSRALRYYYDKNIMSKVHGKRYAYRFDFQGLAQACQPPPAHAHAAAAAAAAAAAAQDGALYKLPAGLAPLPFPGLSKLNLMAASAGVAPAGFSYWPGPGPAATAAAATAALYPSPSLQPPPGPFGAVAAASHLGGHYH
# Summary of the method: as §1
# [11] = biological target: ETV5 (Homo sapiens, UniProt P41161 1-510); conditions: protein: recombinant; tags: N-terminal GST; dsDNA, one strand shown
# Summary of the method: as §1
# [12] = biological target: HSF1 (Homo sapiens, UniProt Q00613 1-529); conditions: protein: recombinant; tags: N-terminal GST; chain copies: 3; dsDNA, one strand shown
# Summary of the method: as §1
# [13] = biological target: T8, SPIC (Homo sapiens, UniProt Q8N5J4 1-248); conditions: protein: recombinant; tags: N-terminal GST; dsDNA, one strand shown
# T8 sequence: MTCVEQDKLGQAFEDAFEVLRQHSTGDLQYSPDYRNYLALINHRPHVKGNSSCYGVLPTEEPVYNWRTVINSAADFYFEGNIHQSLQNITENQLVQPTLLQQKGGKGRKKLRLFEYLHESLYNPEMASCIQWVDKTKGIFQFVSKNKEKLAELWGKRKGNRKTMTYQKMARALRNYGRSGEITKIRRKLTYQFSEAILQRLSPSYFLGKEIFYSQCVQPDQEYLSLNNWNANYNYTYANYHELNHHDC
# Summary of the method: as §1
# [14] = biological target: ELF4 (Homo sapiens, UniProt Q99607 1-663); conditions: protein: recombinant; tags: N-terminal GST; dsDNA, one strand shown
# Summary of the method: as §1
# [15] = biological target: T9, ELK4 (Homo sapiens, UniProt P28324-2 1-405); conditions: protein: recombinant; tags: N-terminal GST; dsDNA, one strand shown
# T9 sequence: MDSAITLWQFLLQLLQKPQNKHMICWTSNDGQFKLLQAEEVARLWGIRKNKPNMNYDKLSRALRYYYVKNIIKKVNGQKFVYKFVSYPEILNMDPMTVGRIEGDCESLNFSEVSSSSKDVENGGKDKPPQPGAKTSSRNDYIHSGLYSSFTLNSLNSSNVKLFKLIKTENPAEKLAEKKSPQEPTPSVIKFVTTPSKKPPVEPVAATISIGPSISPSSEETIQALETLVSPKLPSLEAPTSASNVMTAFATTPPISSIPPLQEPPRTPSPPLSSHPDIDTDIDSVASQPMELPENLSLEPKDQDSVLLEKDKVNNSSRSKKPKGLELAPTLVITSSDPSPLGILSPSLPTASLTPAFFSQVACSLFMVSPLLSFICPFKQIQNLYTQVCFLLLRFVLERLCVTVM
# Summary of the method: as §1
# [16] = biological target: T10, ETV2 (Homo sapiens, UniProt O00321 1-342); conditions: protein: recombinant; tags: N-terminal GST; dsDNA, one strand shown
# T10 sequence: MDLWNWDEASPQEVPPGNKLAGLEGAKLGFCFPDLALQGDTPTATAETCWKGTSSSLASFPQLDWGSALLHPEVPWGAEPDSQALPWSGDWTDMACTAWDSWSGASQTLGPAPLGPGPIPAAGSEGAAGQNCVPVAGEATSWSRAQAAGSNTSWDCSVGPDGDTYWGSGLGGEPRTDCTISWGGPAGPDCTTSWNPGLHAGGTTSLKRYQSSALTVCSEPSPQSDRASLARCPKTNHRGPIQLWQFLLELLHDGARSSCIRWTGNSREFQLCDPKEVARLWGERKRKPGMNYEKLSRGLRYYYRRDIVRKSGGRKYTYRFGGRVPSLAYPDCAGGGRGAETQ
# Summary of the method: as §1
# [17] = biological target: T11, ELF3 (Homo sapiens, UniProt P78545 1-371); conditions: protein: recombinant; tags: N-terminal GST; dsDNA, one strand shown
# T11 sequence: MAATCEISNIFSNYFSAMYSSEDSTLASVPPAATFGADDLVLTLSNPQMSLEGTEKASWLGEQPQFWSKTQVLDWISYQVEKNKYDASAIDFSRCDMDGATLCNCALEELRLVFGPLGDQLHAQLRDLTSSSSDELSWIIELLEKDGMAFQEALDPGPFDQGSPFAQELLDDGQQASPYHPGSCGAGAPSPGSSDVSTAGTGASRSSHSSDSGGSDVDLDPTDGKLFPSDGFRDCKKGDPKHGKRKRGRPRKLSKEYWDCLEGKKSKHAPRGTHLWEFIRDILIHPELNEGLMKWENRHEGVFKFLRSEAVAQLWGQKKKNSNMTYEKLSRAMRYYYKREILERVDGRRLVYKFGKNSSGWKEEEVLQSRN
# Summary of the method: as §1
# [18] = biological target: ETV1 (Homo sapiens, UniProt P50549 1-477); conditions: protein: recombinant; tags: N-terminal GST; dsDNA, one strand shown
# Summary of the method: as §1
# Sequence of ELF4 (Q99607 whole entry): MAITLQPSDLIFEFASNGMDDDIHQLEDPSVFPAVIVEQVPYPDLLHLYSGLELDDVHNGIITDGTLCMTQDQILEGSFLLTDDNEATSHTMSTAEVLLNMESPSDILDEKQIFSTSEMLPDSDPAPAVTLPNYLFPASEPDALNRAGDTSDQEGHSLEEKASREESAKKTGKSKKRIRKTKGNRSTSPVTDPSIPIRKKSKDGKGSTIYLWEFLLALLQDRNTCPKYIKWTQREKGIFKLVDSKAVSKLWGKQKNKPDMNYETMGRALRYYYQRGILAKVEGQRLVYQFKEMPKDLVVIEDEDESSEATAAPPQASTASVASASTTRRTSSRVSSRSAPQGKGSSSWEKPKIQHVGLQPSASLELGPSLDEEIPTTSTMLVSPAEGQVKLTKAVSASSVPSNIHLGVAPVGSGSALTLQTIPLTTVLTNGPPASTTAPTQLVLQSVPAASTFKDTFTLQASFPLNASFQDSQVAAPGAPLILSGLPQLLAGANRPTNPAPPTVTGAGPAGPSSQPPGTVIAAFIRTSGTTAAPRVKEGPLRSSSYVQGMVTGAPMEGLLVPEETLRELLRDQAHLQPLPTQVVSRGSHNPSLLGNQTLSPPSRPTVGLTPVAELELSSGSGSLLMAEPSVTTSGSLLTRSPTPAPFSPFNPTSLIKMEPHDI
# Sequence of HSF1 (Q00613 whole entry): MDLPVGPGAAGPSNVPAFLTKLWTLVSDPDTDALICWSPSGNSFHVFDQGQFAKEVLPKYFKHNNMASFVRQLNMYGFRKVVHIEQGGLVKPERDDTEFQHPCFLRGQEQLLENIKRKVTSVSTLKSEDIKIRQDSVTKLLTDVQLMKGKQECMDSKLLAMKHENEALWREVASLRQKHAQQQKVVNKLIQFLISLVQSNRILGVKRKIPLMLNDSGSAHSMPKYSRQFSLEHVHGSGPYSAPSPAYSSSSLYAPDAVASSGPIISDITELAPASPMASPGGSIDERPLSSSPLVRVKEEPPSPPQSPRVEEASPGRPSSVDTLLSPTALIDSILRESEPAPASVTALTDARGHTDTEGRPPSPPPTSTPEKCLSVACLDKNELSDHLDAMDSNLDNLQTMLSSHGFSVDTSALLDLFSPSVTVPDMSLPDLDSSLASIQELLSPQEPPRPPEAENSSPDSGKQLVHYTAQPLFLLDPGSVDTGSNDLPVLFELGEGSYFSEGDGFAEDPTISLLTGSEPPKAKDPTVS
# Sequence of ETV5 (P41161 whole entry): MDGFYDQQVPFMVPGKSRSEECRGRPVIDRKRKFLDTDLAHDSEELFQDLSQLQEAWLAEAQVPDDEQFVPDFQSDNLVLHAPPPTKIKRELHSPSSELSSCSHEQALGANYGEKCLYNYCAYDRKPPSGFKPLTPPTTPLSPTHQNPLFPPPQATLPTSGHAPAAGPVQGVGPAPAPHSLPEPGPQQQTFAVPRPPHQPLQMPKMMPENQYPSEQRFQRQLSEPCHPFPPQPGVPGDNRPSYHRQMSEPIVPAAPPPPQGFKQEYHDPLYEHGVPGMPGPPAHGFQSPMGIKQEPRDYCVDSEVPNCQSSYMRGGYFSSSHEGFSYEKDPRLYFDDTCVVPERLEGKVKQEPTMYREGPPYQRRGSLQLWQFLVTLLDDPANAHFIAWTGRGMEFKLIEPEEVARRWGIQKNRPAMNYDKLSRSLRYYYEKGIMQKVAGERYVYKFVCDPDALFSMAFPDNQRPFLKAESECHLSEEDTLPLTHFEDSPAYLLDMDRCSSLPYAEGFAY
# Sequence of SPIB (Q01892 whole entry): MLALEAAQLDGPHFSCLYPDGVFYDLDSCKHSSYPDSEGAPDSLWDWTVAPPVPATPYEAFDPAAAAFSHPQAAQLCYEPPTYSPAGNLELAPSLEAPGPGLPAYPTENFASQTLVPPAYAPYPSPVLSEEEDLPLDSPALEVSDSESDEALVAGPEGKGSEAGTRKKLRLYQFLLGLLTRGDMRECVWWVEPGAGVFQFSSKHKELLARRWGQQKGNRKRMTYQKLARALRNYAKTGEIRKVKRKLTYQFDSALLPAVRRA
# Sequence of ELF1 (P32519 whole entry): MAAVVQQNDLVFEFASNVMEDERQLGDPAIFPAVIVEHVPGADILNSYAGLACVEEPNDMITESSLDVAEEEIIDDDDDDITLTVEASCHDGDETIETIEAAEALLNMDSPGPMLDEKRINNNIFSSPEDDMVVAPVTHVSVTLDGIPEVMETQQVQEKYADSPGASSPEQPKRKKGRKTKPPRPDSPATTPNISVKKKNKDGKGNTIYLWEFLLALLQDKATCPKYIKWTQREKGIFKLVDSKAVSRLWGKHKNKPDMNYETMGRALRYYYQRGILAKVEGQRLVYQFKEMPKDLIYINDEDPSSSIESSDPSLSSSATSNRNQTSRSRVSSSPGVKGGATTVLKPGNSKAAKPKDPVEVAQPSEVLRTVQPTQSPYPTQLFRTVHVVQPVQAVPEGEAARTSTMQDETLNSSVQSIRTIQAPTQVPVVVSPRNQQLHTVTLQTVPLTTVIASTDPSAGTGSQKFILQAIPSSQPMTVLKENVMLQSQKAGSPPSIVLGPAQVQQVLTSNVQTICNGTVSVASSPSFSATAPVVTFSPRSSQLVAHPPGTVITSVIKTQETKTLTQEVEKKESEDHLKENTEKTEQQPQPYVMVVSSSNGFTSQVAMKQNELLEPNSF
# Sequence of ETV1 (P50549 whole entry): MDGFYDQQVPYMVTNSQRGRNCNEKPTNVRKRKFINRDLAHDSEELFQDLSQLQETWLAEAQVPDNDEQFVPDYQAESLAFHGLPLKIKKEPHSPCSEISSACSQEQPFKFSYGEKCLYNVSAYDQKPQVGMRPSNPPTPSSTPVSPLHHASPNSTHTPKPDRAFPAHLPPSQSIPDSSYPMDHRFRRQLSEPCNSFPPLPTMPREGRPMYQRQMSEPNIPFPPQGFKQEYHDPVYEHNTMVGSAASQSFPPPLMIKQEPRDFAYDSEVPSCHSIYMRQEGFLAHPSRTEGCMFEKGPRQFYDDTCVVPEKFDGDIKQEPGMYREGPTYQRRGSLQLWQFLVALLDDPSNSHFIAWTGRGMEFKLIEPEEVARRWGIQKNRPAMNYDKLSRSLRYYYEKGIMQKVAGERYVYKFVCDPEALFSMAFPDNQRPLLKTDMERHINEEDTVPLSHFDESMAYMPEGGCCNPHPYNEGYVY
sequence,measurement,setting,value
TAGGAA,binding signal,[1],"1.07 fold enrichment (6-mer frequency, TF over GST control)"
same,binding signal,[2],"1 fold enrichment (6-mer frequency, TF over GST control)"
same,binding signal,[3],"1.04 fold enrichment (6-mer frequency, TF over GST control)"
same,binding signal,[4],"1.17 fold enrichment (6-mer frequency, TF over GST control)"
same,binding signal,[5],"1.03 fold enrichment (6-mer frequency, TF over GST control)"
same,binding signal,[6],"1.25 fold enrichment (6-mer frequency, TF over GST control)"
same,binding signal,[7],"1.23 fold enrichment (6-mer frequency, TF over GST control)"
same,binding signal,[8],"1.28 fold enrichment (6-mer frequency, TF over GST control)"
same,binding signal,[9],"1.03 fold enrichment (6-mer frequency, TF over GST control)"
same,binding signal,[10],"1.06 fold enrichment (6-mer frequency, TF over GST control)"
same,binding signal,[11],"1.19 fold enrichment (6-mer frequency, TF over GST control)"
same,binding signal,[12],"1.11 fold enrichment (6-mer frequency, TF over GST control)"
same,binding signal,[13],"1.27 fold enrichment (6-mer frequency, TF over GST control)"
same,binding signal,[14],"1.09 fold enrichment (6-mer frequency, TF over GST control)"
same,binding signal,[15],"1.01 fold enrichment (6-mer frequency, TF over GST control)"
same,binding signal,[16],"1.2 fold enrichment (6-mer frequency, TF over GST control)"
same,binding signal,[17],"1.2 fold enrichment (6-mer frequency, TF over GST control)"
same,binding signal,[18],"1.13 fold enrichment (6-mer frequency, TF over GST control)"
